From PubChem BioAssay
Active and inactive are the calls of the source.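 Rule for the calls: active = inhibition above the hit cutoff set in the earlier primary screen (cut at about 27% in these data); inactive = the rest.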

Biological target: Protein phosphatase methylesterase 1 (Homo sapiens) (UniProt Q9Y570)
Assay: PME-1 inhibitor activity retest, confirmation, biochemical, fluorescence polarization, FP-Rh probe, triplicate (AID 2171);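 note: 0% = enzyme with DMSO and 100% = wells lacking PME-1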
Conditions: recombinant PME-1, FP-Rh probe fluorescence polarization; at 5.9 µM; hits give high values

Protein phosphatase methylesterase 1 (Homo sapiens), sequence (Q9Y570 whole entry, looked up): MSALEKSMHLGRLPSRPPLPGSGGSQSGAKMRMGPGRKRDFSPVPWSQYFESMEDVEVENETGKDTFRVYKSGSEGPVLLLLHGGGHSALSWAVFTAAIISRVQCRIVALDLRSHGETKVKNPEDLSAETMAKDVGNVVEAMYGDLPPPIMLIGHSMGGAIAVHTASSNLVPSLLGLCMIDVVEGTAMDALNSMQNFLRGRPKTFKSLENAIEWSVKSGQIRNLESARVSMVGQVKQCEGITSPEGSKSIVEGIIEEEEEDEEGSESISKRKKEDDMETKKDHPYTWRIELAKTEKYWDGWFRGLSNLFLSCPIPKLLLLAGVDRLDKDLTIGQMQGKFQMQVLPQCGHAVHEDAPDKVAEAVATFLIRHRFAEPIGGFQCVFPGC

inhibition, active:
COc1cc(/C=N/NC(=O)c2ccc3c(c2)OCCO3)c(Br)c(Br)c1O 43%
O=c1c2ccccc2nc(/C=C/c2c[nH]c3ccccc23)n1CCO 58.5%
C/C(=N\NC(=O)c1ccc(N/N=C(\C)c2ccc(O)cc2)cc1)c1ccc(O)cc1 43.4%
COc1ccc(N=Nc2nc3cc(Br)c(Br)cc3n2C)c(OC)c1 50.6%
COc1cc(OC)cc(-c2nnc(Nc3nc4c(F)cccc4s3)o2)c1 56.2%
O=C(NNc1nc2c(F)cccc2s1)c1cc(=O)c2ccccc2o1 58.6%
CCOC(=O)c1ccc(Nc2nc(N)c3cc(OC)c(OC)cc3n2)cc1 27.9%
Nc1c(C(=O)Nc2ccc(Br)cc2)sc2nc(-c3ccco3)ccc12 34.4%
CCCCCCCCCCCCCCCC[n+]1ccc(/C=N/O)cc1 60.4%
O=C1C=C(N2CCOCC2)c2ccccc2C1=O 41%
COc1ccc(N/N=C(\C=N\O)C(=O)c2ccc(OC)cc2)cc1 58.9%
COc1cc(N/N=C(\C)c2ccc(O)c(C)c2)nc(-c2ccccc2)n1 27.3%
CCN(CC)C(=O)CSc1nc2c(sc(=S)n2-c2ccccc2)c(=O)n1Cc1ccco1 78.6%
Cc1nn(-c2ccccc2)c2sc(-c3n[nH]c(=S)o3)cc12 43.8%
Cc1cccc(NC(=O)COC(=O)c2cccc3c2C(=O)c2ccccc2C3=O)c1C 37.5%
O=C(O)c1ccc(N/N=C/c2cn(Cc3ccccc3F)c3ccccc23)cc1 93.4%
CC(=O)Nc1ccc(Nc2c3c4c(cccc4n(C)c2=O)C(=O)c2ccccc2-3)cc1 31.5%
CCOC(=O)N1CC=C2C(C#N)=C(N)C(C#N)(C#N)[C@H](c3cccs3)C2C1 (stereo not given in full) 35.2%
CC1=NN(c2ccccc2)C(=O)C1N=Nc1cccc(O)c1 (stereo not given) 28.1%
O=C(COC(=O)c1ccccc1Br)Nc1cc(S(=O)(=O)N2CCOCC2)ccc1N1CCCC1 52.1%

inhibition, inactive:
CC(C)=CCc1cc2c(=O)c3c(O)c4c(cc3oc2c(O)c1O)OC(C)C4(C)C (stereo not given) -51.2%
Oc1ccccc1C1Nc2cccc3cccc(c23)N1 24.4%
O=C1Nc2ccccc2/C1=N\N=C\C1=C(N2CCOCC2)C(=C\c2ccccc2)/CC1 24%
COc1ccc(/C=N/Nc2cc(C)nc3ccc(Br)cc23)cc1 12.9%
O=C(Nc1ccc(Nc2ccccc2)cc1)Nc1ccccc1Cl -2.21%
CCOc1ccc(C(=O)NC(C)CCc2ccccc2)cc1 (stereo not given) -6.46%
COc1ccc2c(Cl)c(C(=O)N/N=C/c3c(C)[nH]c4ccccc34)sc2c1 18.5%
COc1ccc(-c2sc(Nc3ccc(F)c(F)c3F)nc2CCC(=O)NN)cc1 24.1%
CCOC(=O)c1c2c3c(cccc3n(C)c1=O)C(=O)c1ccccc1-2 21%
N#CCC(=O)Nc1ccc(C(=O)OCc2ccccc2Oc2ccccc2)cc1 -74.3%
CCN(CC)c1ccc(-c2nn3c(-c4ccccc4OC)nnc3s2)cc1 22.1%
CC1(C)CC(=O)C2=C(C1)N(CCN1CCOCC1)C1=C(C(=O)CC(C)(C)C1)C2c1cccc(F)c1 25.2%
O=C(N/N=C/c1ccc(O)cc1)c1cccc(N/N=C/c2ccc(O)cc2)c1 18.8%
COC(=O)c1ccccc1C(=O)c1ccc2c(c1)NC(=O)CO2 7.04%
CC(C)(C)c1ccc(NC(=O)C2=CC=CN3CCS(=O)(=O)N=C23)cc1 9.34%
COc1cc2c(cc1NC(=O)c1cccnc1)oc1ccccc12 25.8%
CCOc1ccc2nc(SCC(=O)Nc3ccc4c(c3)OCCO4)[nH]c2c1 25.3%
Cc1cccc(OCCn2cc(/C=N/NC(=O)c3ccncc3)c3ccccc32)c1 2.22%
COc1ccc(/C(C)=C2/SC(=S)N(CCC(=O)O)C2=O)cc1 4.27%
CC1(OC(=O)c2cnc3ccccc3n2)C(=O)C=C2C=C(C3CC3)OC=C2C1=O (stereo not given) 23.9%
